High-throughput results as filed in PubChem BioAssay.
Spn MK inh = S. pneumoniae MK inhibitors, primary screen, biochemical, PK/LDH-coupled NADH absorbance. mevalonate kinase [Streptococcus pneumoniae D39]. purified MK, PK/LDH-coupled NADH absorbance 340 nm. inhibition, % at 10 µM. hit rate 0.48% among 65,000. AID 555, 2006;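 active = ranked among the strongest by inhibition in the single 10 µM screen, a fixed top-ranked set picked for dose follow-up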
PMK inhibit = S. pneumoniae PMK inhibitors, primary screen, biochemical, mevalonate pathway, pilot trial included; purified PMK, PK/LDH-coupled NADH absorbance 340 nm; inhibition, % at 10 µM; hit rate 0.49% among 65,000; phosphomevalonate kinase (Streptococcus pneumoniae D39);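 active = top-ranked compounds by inhibition in the single 10 µM screen, taking a fixed number of the strongest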
Autofluor 339 = intrinsic fluorescence of library compounds, ex339/em460 – biochemical, MLSMR library, data from DPM-DC assay, artefact control, profiling panel. compound autofluorescence, ex339/em460 nm, NADH buffer; active compounds read high; 1 = no-compound wells, NADH background. fluorescence fold increase at 10 µM. hit rate 5.5% among 65,000;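 active = at 10 µM, mean starting fluorescence two-fold or more over control wells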;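 also: signal is the first read of a kinetic run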
A340 absorber = compound light absorbance at 340 nm, profiling panel, artefact control, biochemical, MLSMR library, data from PS, PMK, MK assays. AID 708, 2007. fold change at 10 µM. compound absorbance at 340 nm, fold over control. 65,000 tested, under 10 active;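 active = at 10 µM dose, initial 340 nm absorbance at least 2 fold that of control wells; inactive = change under 2 fold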;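 also: initial absorbance extrapolated from kinetic A340 decline of NADH oxidation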
NADH coupling = inhibitors of PK/LDH coupling enzymes, profiling panel, artefact control, biochemical, MLSMR library; IC50, µM (top dose mostly 10 µM); AID 774, 2007; hit rate 0.02% among 65,000; coupled PK/LDH NADH assays, four targets;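 active = single-dose screening hits from any of four coupled enzyme assays that gave an IC50 when retested across doses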;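 also: the DPM-DC format reads NADH fluorescence rather than 340 nm absorbance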
DPM-DC inhibit = S. pneumoniae DPM-DC inhibitors, primary screen, biochemical, PK/LDH-coupled NADH fluorescence; purified DPM-DC; calls only at 10 µM; hit rate 0.49% among 65,000;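 active = the 320 compounds with the highest percent inhibition in the single-dose primary screen, excluding strongly autofluorescent ones, cut at about 32% in these data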;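 also: kinetic rate of NADH fluorescence loss reporting ADP formed by the decarboxylase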
Large screens that a line does not name were inactive; [ ] = remark or other dose. Hits are enriched below; roughly 6.3% of the tested compounds scored in any of these assays.

CCOc1ccccc1N(C(=O)c1snc(C(N)=O)c1N)C(C(=O)NCCC(C)C)c1ccco1 (stereo not given)	none
COc1cc2[nH]c3c(N4CCN(c5ccccn5)CC4)ncnc3c2cc1OC	Autofluor 339 3.7 (not shown: DPM-DC inhibit)
CCc1cc(=O)oc2cc(C)c(CN3CCCCC3)c(O)c12	none
Cc1cc(C)n(CCCNCC(O)c2ccccc2)n1 (stereo not given)	Spn MK inh 53
Cc1nn(-c2ccccc2)c(C)c1C(=O)OCC(=O)c1c(N)n(CC(C)C)c(=O)n(C)c1=O	none
CCN(CC)CCCNC(CC(=O)O)C(=O)O (stereo not given)	none
Cc1c(OC(=O)CNC(=O)OC(C)(C)C)ccc2c3c(c(=O)oc12)CCC3	Autofluor 339 3.9 (not shown: DPM-DC inhibit)
Cn1nnnc1Sc1ncnc2scc(-c3ccccc3)c12	none
O=C(NCc1ccccn1)c1ccc(N2CCCC2=O)cc1	none
Cc1nn(-c2ccccc2)c2sc(-c3n[nH]c(=S)o3)cc12	Autofluor 339 3.9 (not shown: DPM-DC inhibit)
COc1cc2cc(CN(Cc3cccnc3)C(=O)NCc3ccccc3)c(=O)[nH]c2cc1OC	Autofluor 339 4.85 (not shown: DPM-DC inhibit)
COC(=O)c1ccc(N2C(=O)CC(Sc3n[nH]c(C)n3)C2=O)cc1 (stereo not given)	none
COC(=O)c1ccc(C(=O)OC)c(NC(=O)c2cc3ccccc3o2)c1	none
COc1ccc(-c2c3c(=O)n(C)c(=O)n(C)c3cn2-c2ccccc2)cc1	Autofluor 339 3.8 (not shown: DPM-DC inhibit)
COc1ccccc1-c1cc(C(F)(F)F)nc(S(=O)(=O)CCCC(=O)N2CCOCC2)n1	none
CN1CC(=O)NC1=NC(=O)c1ccc(Cl)c(S(=O)(=O)N2CCCCCC2)c1	PMK inhibit 28
CCOC(=O)c1c(N)n(CCOC(=O)c2cccs2)c2nc3ccccc3nc12	Autofluor 339 3.68 (not shown: DPM-DC inhibit)
CC(=O)Nc1nonc1NC(=O)CSc1nc2ccccc2o1	none
O=C(CN1CCN(C2CCCCC2)CC1)NCCC1=CCCCC1	Spn MK inh 61
CCN1CCN(C(=O)c2cnn3c(C(F)F)cc(-c4ccc(C)cc4)nc23)CC1	Autofluor 339 2.3
COC(=O)[C@H](CCSC)NC(=O)N1CCN(c2cccc(C(F)(F)F)c2)CC1	none
Cc1ccc2[nH]c(=O)c(CN(CCN3CCOCC3)C(=O)Nc3ccc(F)cc3)cc2c1	none
CCOC(=O)C(C)Sc1nc(-c2ccc(OC)cc2)nc2c1c(=O)n(C)c(=O)n2C (stereo not given)	Autofluor 339 2.2 (not shown: DPM-DC inhibit)
COc1ccc2[nH]c3c(N4CCN(Cc5ccc6c(c5)OCO6)CC4)ncnc3c2c1	Autofluor 339 2.3 (not shown: DPM-DC inhibit)
CCOC(=O)N1CCN(C(=O)CCc2c(C)nc3c(c(C)nn3-c3ccc(C)c(C)c3)c2C)CC1	Autofluor 339 2.6, DPM-DC inhibit active
CCOC(=O)C(CC)n1cnc2c(oc3ccccc32)c1=O (stereo not given)	none
CCC(=O)c1cc2c(cc1NC(=O)C(C)C)OCCO2	Autofluor 339 2.06
CCC(=O)Oc1ccc2c(C)cc(=O)oc2c1C	Autofluor 339 2.13, DPM-DC inhibit active[fluoresces]
CC(=O)Oc1cc(OC(C)=O)c2c(C)cc(=O)oc2c1	Autofluor 339 2.2 (not shown: DPM-DC inhibit)
Cc1ccnc(SCCn2c(N3CCOCC3)nc3c2c(=O)n(C)c(=O)n3C)n1	none
CCOC(=O)C1CCN(c2cc(C)nc3cc(-c4cccc(F)c4)nn23)CC1	Autofluor 339 2.6 (not shown: DPM-DC inhibit)
CN1CCN(CCCNC(=O)Cn2ncc3c4ccccc4n(C)c3c2=O)CC1	none
O=C(CCSc1nc(-c2ccc3c(c2)OCO3)cc(C(F)(F)F)n1)NCc1ccco1	PMK inhibit 28.0, Autofluor 339 2.2 (not shown: DPM-DC inhibit)
CCc1cc2c(C)cc(=O)oc2cc1OC(=O)C1CCCN1C(=O)OC(C)(C)C (stereo not given)	Autofluor 339 4.89 (not shown: DPM-DC inhibit)
COc1ccc(OCCC(=O)Nc2cc(C)on2)cc1	none
CC1CCN(C(=O)CSc2nnc(CSc3ncccn3)n2C)CC1	none
CCOC(=O)c1cc2c(=O)n3cccc(C)c3nc2n(CCCOC)c1=NC(=O)c1cccnc1	PMK inhibit 29, Autofluor 339 2.3, NADH coupling 14µM[fluoresces] (not shown: DPM-DC inhibit)
COC(=O)Nc1c(-c2ccccc2)nc2ccc(C)cn12	Autofluor 339 3.8 (not shown: DPM-DC inhibit)
O=C(CCn1c(=O)oc2ccccc21)NCCCN1CCCC1=O	none
COCCSc1nc2c(c(=O)[nH]c(=O)n2C)n1CCC(C)C	none
Cc1ccc(S(=O)(=O)Nc2cc(C(=O)NCCN3CCCC3)ccc2N2CCCCC2)cc1	none
